Laboratory results from PMC12136788.
Over roughly 5,800 sequences, “enrichment r” has its median near 0.68; the highest 2% begin near 11. Only a selection was taken, and the highest values are over-represented in it overall.

T1: UNK ZnF1-6 (called full-length) (human, UniProt Q9C0B0 30-357)
T1 sequence: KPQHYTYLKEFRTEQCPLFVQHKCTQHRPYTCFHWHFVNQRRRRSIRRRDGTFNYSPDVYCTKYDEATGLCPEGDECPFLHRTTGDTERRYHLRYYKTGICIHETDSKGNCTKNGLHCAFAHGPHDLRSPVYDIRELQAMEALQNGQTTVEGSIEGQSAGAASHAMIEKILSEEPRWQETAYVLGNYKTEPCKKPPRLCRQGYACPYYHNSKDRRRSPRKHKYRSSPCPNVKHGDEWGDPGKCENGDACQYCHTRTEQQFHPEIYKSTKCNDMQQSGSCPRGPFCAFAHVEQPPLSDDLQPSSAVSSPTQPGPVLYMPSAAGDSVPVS

B1: chr5:113014749:113014850:+|3pUTR|ENSG00000172795|msi1|total|mutant (ssRNA)
RNA: GGGAGUUCUACAGUCCGACGAUCUAAAAAUCCUUUUUUACAGUGGUAUCCACAAAAUACUUCUCUGCUUAUAAAUGUUAUUGCCGAAAUCUUUAUUCUGUGCCGGCCGCCUAUUUAAUUGGGUUCCACUGAACCUCAUGGGACCAACAGAGGAUUGAGCAUCA
B2: chrX:51682015:51682831:-|CDS|ENSG00000283093|control|control|control (ssRNA)
RNA: GGGAGUUCUACAGUCCGACGAUCCAGUGCCCCCGGGUCCAAGUCGGGGUCGGGAGCCACGCGGCGGCCAAGAGGUGGCUGGGUAGGUGGCGACGGAAGCGCCGCUGGCGGCGGGUCCGGAAGGCGGGCCCCAGAGACCUGCUGCAACAGAGGAUUGAGCAUCA
B3: chr7:127374855:127374969:-|CDS|ENSG00000048405|unk|FALSE|unique (ssRNA)
RNA: GGGAGUUCUACAGUCCGACGAUCCCUAGAAGCCAUAUAUCCAAGUGUGGACAAACGAGAAUAUAUUAUUAAGCUAGAACCCAUAGAAACUAAUCAAAAUGCAGUAUUUCAAUAUAUUUCGAGGACUGAUAAUCCUAUUGAAGUCAACAGAGGAUUGAGCAUCA
B4: chr10:87746157:87746259:+|3pUTR|ENSG00000198682|unk|FALSE|unique (ssRNA)
RNA: GGGAGUUCUACAGUCCGACGAUCAACUGAAGACCAAAUCUUAGCAGGUAAAAGCAAUAUUCUUAUACAUUUCAUAAUAAAAUUAGCUCUAUGUAUUUUCUACUGCACCUGAGCAGGCAGGUCCCAGAUUUCUUAAGGCUUUGUCAACAGAGGAUUGAGCAUCA
B5: chr3:120327094:120327202:-|3pUTR|ENSG00000163428|unk|FALSE|unique (ssRNA)
RNA: GGGAGUUCUACAGUCCGACGAUCGAAGAGAAGUCACCAAACACCUAGGGACAGUCCUAGGCCUAGAAAGCCCUUUAAAGUAAUAGUGAAUUGUUUUAAAAUUAAGUUAUUGAGUGGCCUACUGACUACCAUCCAAAAACCUUUCAACAGAGGAUUGAGCAUCA
B6: chr6:96891104:96891324:-|CDS|ENSG00000123545|unk|FALSE|unique (ssRNA)
RNA: GGGAGUUCUACAGUCCGACGAUCUAAUCAUAAGCUUUUCCCAGAAACCUGGACUGCUGAGAAAAUAAUGCAGGAAUACCAGUUAGAACAGAAAGAUGUGAAUUCUCUUCUUAAAUAUUUUGUUACUUUUGAAGUCGAAAUCUUCAACAGAGGAUUGAGCAUCA
B7: chr5:141515350:141515460:-|3pUTR|ENSG00000131504|msi1_unk|FALSE|overlapping (ssRNA)
RNA: GGGAGUUCUACAGUCCGACGAUCCUCAGCUUUCCAUCCCCAGCUAGGAAGAAAGAAUGGCACUCUUGGGCUUGGCCCAGAAUUAGAGUUAUUAGAGCAAGAGAGAGCUUAGGAAGCAUGAGGGCAACUAUAGUGAGGCCUUAUCAACAGAGGAUUGAGCAUCA
B8: chr5:111496093:111496242:-|3pUTR|ENSG00000164211|unk|FALSE|unique (ssRNA)
RNA: GGGAGUUCUACAGUCCGACGAUCUUUACAUGUAUAGUUAAAUAUUAAAAUUCAUCUCUUGCAGUUCAAUAAAAGCUAUAGUAUAGAUUUUAUUUUUAAGAAGUUUAUAUAAUUCUUUUGUGAACCAAUAUGUAAAACUAGAAUCAACAGAGGAUUGAGCAUCA
B9: chr17:21001410:21001511:-|3pUTR|ENSG00000124422|msi1_unk|FALSE|overlapping (ssRNA)
RNA: GGGAGUUCUACAGUCCGACGAUCUAGUACAACUUUUAGACACAGAAAUCUGAAUGACAUAUAUUGUUCUGUGUCAAGAAACUUAGAUUUUUUUUUUAACUAUUUAAAAACGUGAAACCUAUUCUUAGCUCACAGGCCAUGGAGCAACAGAGGAUUGAGCAUCA
B10: chr12:100626600:100626701:+|3pUTR|ENSG00000139354|unk|FALSE|unique (ssRNA)
RNA: GGGAGUUCUACAGUCCGACGAUCAAUUUUAUCAUCAAGUAUUCCCUUAUAAAACCAAGUAACACUUCUUUAUCAGUAACUUUUAGAACUUAAAAGAAAGCAAAAAGUAAAUGGAAUUGUAGGCAAUUUAUGAAUCCUAGUAGACAACAGAGGAUUGAGCAUCA
B11: chr6:39540002:39540221:-|CDS|ENSG00000164627|control|control|control (ssRNA)
RNA: GGGAGUUCUACAGUCCGACGAUCCCACUUGGCUGGCAUGGAUAGACGUGAAUUCAGACAGUCCCAGAGCCCACCCUUCCGCCUAGGAAACCCAGAAGAAGGUCAAAGAAUGCGACUAUCCUCAGCUCCCUCACAGGCCCAGGACAACAGAGGAUUGAGCAUCA
B12: chr4:54297753:54297953:+|3pUTR|ENSG00000134853|msi1|FALSE|unique (ssRNA)
RNA: GGGAGUUCUACAGUCCGACGAUCUUUUUAUGAUGACAAUCAAAGCCGGCCUGAGAAACACUAUUUGUGACUUUUUAAACGAUUAGUGAUGUCCUUAAAAUGUGGUCUGCCAAUCUGUACAAAAUGGUCCUAUUUUUGUGAAGACAACAGAGGAUUGAGCAUCA
B13: ENSG00000156687:stop:overlap|stop_codon|ENSG00000156687|stop_codon|NA|stop_codon (ssRNA)
RNA: GGGAGUUCUACAGUCCGACGAUCACAUUUCAGAAUCCCAGCUUGAUGAAGCCGACUUCAACUACAGCAGGCAAAAUGGACUCUAGUCCACUUCCUCCCAUGAGACAGAGUGAUGGCCAGCUUGGGGACAUUUGCUUUAAAUGGCAACAGAGGAUUGAGCAUCA
B14: chr6:89631235:89631336:+|3pUTR|ENSG00000135299|msi1|FALSE|unique (ssRNA)
RNA: GGGAGUUCUACAGUCCGACGAUCUGAAGUUUGAAAGCUCAGAUUAAGCAAGCCAUGCCAAGAAACUGGACGAUGUGUAAGCCUAGACUCUAAAAUUCAAGAUGUGUGAAAUAAUAUAAGUCAAAAGCAAGAAAAACGUAAUCCCAACAGAGGAUUGAGCAUCA

Each binder was assayed against T1, UNK ZnF1-6 (called full-length) (assay: nsRBNS (natural sequence RNA bind-n-seq); RBNS binding buffer (assumed for nsRBNS): 25 mM Tris pH 7.5, 150 mM KCl, 3 mM MgCl2, 0.01% Triton X-100, 500 ug/ml BSA, 20 U/ml SUPERase-In, 4 C; UNK is unkempt and MSI1 is Musashi-1; names of the RNAs are library labels; protein concentration not given here; high values mean tight binding).

In order of rising binding signal:
1. B14  0.227 enrichment R
2. B12  0.454 enrichment R
3. B13  0.56 enrichment R
4. B1  0.567 enrichment R
5. B6  0.645 enrichment R
6. B11  0.794 enrichment R
7. B8  2.13 enrichment R
8. B5  3.46 enrichment R
9. B10  4.55 enrichment R
10. B2  6.11 enrichment R
11. B7  13.3 enrichment R
12. B3  18.1 enrichment R
13. B4  18.7 enrichment R
14. B9  24.9 enrichment R
